Data from the supplement of paper PMC10503962.

System: Trichuris muris adult worms
Experiment: mean motility score (Paragon pixel variance) of adult worms (arbitrary units); higher = more motile worms, i.e. less anthelmintic effect; extreme values may be limits of the assay
Conditions: 100 µM; 24 h
Method in brief: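 Motility score was obtained through Paragon pixel-variance analysis and averaged across replicate wells. To generate it, single adult Trichuris muris worms taken from infected NOD SCID mice were kept for 24 h at 37°C and 5% CO2 in 96-well plates, each well holding 100 μL RPMI-1640 plus antibiotics and drug at 100 μM (1% v/v DMSO). The plates were then recorded on an automated phenotyping platform (200 frames, 100 ms apart).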

Structure (SMILES)	mean motility score
Cc1ccc(-c2cc(C(F)(F)F)nn2-c2ccc(S(N)(=O)=O)cc2)cc1 [celecoxib]	0
CCc1nc(N)nc(N)c1-c1ccc(Cl)cc1 [pyrimethamine]	2930
O=c1[nH]c(=O)n([C@H]2C[C@H](O)[C@@H](CO)O2)cc1F [floxuridine]	2280
CN(C)C(=O)C(CCN1CCC(O)(c2ccc(Cl)cc2)CC1)(c1ccccc1)c1ccccc1 [loperamide]	0
CN(C)CC/C=C1/c2ccccc2Sc2ccc(Cl)cc21 [chlorprothixene]	5
CCCCCCCCCCCCCCCCOP(=O)([O-])OCC[N+](C)(C)C [miltefosine]	2810
CCCCOc1cc(C(=O)NCCN(CC)CC)c2ccccc2n1 [dibucaine]	2070
CCC(NC(C)C)C(O)c1ccc(O)c2nc(O)ccc12.Cl (stereo not drawn) [procaterol hydrochloride]	2060
CCCC(=O)O[C@]1(C(=O)COC(C)=O)CC[C@H]2[C@@H]3C[C@H](F)C4=CC(=O)C=C[C@]4(C)[C@@]3(F)[C@@H](O)C[C@@]21C [difluprednate]	3520
Cc1ccccc1C(OCCN(C)C)c1ccccc1.Cl (stereo not drawn) [orphenadrine hydrochloride]	1810
CN(C)C/C=C/C(=O)Nc1cc2c(Nc3ccc(F)c(Cl)c3)ncnc2cc1O[C@H]1CCOC1 [afatinib]	0
COc1ccccc1O [guaiacol]	2150
CC(C)c1c(C(=O)Nc2ccccc2)c(-c2ccccc2)c(-c2ccc(F)cc2)n1CC[C@@H](O)C[C@@H](O)CC(=O)O [atorvastatin]	2620
NC[C@H](O)c1ccc(O)c(O)c1 [noradrenaline]	3120
CC1=CC(=O)c2ccccc2C1=O [menadione]	361
Cc1nc2n(c(=O)c1CCN1CCC(c3noc4cc(F)ccc34)CC1)CCCC2 [risperidone]	2130
Nc1nc(N)c2nc(-c3ccccc3)c(N)nc2n1 [triamterene]	2070
OCCO [ethylene glycol]	3150
CS(=O)(=O)c1cccc(C[C@H](NC(=O)c2c(Cl)cc3c(c2Cl)CCN(C(=O)c2ccc4ccoc4c2)C3)C(=O)O)c1 [lifitegrast]	3490

Structure (SMILES)	mean motility score
COC1=CC(=O)C[C@@H](C)[C@]12Oc1c(Cl)c(OC)cc(OC)c1C2=O [griseofulvin]	1250
NS(=O)(=O)c1cc2c(cc1Cl)NC(CSCc1ccccc1)=NS2(=O)=O [benzthiazide]	3040
CN(C)[C@@H]1C(O)=C(C(N)=O)C(=O)[C@@]2(O)C(O)=C3C(=O)c4c(O)cccc4[C@@](C)(O)[C@H]3[C@H](O)[C@@H]12 [oxytetracycline]	2120
CCO[C@@H](Cc1ccc(OCCc2ccc(OS(C)(=O)=O)cc2)cc1)C(=O)O [tesaglitazar]	3880
CCCCOc1ccc(C(=O)CCN2CCCCC2)cc1.Cl [dyclonine hydrochloride]	3270
COc1ccccc1OCCNCC(O)COc1cccc2[nH]c3ccccc3c12 (stereo not drawn) [carvedilol]	35.7
OCC(S)CS (stereo not drawn) [dimercaprol]	1550
Nc1ncnc2c1ncn2[C@@H]1O[C@H](COP(=O)(O)O)[C@@H](O)[C@H]1O [adenosine phosphate]	4280
Nc1nc(O)c2ncn(COC(CO)CO)c2n1 [ganciclovir]	2950
CCOc1cc(CC(=O)N[C@@H](CC(C)C)c2ccccc2N2CCCCC2)ccc1C(=O)O [repaglinide]	268
O=C(NCCO[N+](=O)[O-])c1cccnc1 [nicorandil]	2790
CSc1ccc(C(=O)c2nc(O)[nH]c2C)cc1 [enoximone]	1970
CC(=O)O[C@H]1C(=O)[C@@]2(C)[C@H]([C@H](OC(=O)c3ccccc3)[C@]3(O)C[C@H](OC(=O)[C@H](O)[C@@H](NC(=O)c4ccccc4)c4ccccc4)C(C)=C1C3(C)C)[C@]1(OC(C)=O)CO[C@@H]1C[C@@H]2O [paclitaxel]	1480
COc1ccc(C(=O)CC(=O)c2ccc(C(C)(C)C)cc2)cc1 [avobenzone]	3070
Cc1c(C(=O)NN2CCCCC2)nn(-c2ccc(Cl)cc2Cl)c1-c1ccc(Cl)cc1 [rimonabant]	2060
CN1CCCC(n2nc(Cc3ccc(Cl)cc3)c3ccccc3c2=O)CC1.Cl (stereo not drawn) [azelastine hydrochloride]	396
O=c1oc2ccccc2c(O)c1Cc1c(O)c2ccccc2oc1=O [dicumarol]	0
CCC[C@H](N[C@@H](C)C(=O)N1[C@H](C(=O)O)C[C@@H]2CCCC[C@@H]21)C(=O)OCC [perindopril]	3860
NCCNCCNCCN [trientine]	2070
